Assay results taken from PubChem BioAssay (NCI).
This is part of a sample that, as a whole, favours compounds with a hit. Of some 83,000 tested, about 20% had one in any assay.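 Assay: single dose, 48 h. Readout: percent growth (0 = no net growth; negative = cell death). Active: <10.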 Values without a mark were called inactive.

Each compound was assayed on SK-MEL-2 melanoma (assay: NCI-60 one-dose screen, 48 h (100 = growth as untreated, 0 = no growth, -100 = all killed)). Settings: 10 µM unless noted.
For `N#Cc1cccc(C2C3=C(COC3=O)N(CCO)c3cc4c(cc32)OCO4)c1` (configuration not stated), the growth was 26.8%. `COC(=O)c1nc(-c2ccccc2)oc1S(=O)(=O)NCC(c1ccc(Cl)cc1)N1CCOCC1` (configuration not stated) was tested, and the growth was 80.9%. `CC1(C)CC[C@]2(C(=O)N[C@H](CO)Cc3ccccc3)CC[C@]3(C)C(=CC[C@@H]4[C@@]5(C)CCCNC(C)(C)[C@@H]5CC[C@]43C)[C@@H]2C1` gave a growth of 107%. `COc1ccc(C(=O)Cn2c(C(=O)c3ccc(OC)cc3)nc3ccccc32)cc1` showed a growth of 88.4%. Compound `COc1ccc(C2=CC(c3cc(OC)c(OC)c(OC)c3)n3ncnc3N2)cc1` (configuration not stated) has a growth of 24%. With `COc1ccc(C(=O)Cn2c(C(=O)c3ccc(Cl)cc3)nc3ccccc32)cc1` the growth was 73.4%.

These compounds were tested on EKVX NSCLC in the same assay as above. Settings: 10 µM unless noted.
With `CCCCCN(CCCCC)CC(O)c1cc(C)c2ccc3cc(C(C)C)ccc3c2c1` (configuration not stated) the growth was 63.2%. `CN(Cc1ccccc1)c1nc(Cl)c(C2CC(c3ccccc3)=NN2c2ccccc2)s1` (configuration not stated) was tested, and the growth was 85.3%. Compound `COC(=O)c1ccc(NC(=O)Nc2ccc(C(=O)OC)cc2)cc1` has a growth of 118%. Compound `C=C1C(=O)O[C@H]2[C@H]1CC/C(COC(=O)NCc1ccc(Cn3c(=O)sn(-c4ccc(C#N)cc4)c3=O)cc1)=C\CC[C@@]1(C)O[C@@H]21` has a growth of 92.2%. `NS(=O)(=O)c1ccc(-c2cc(-c3nnc(SCC(=O)Nc4ccc(C(=O)/C=C/c5ccc(Cl)cc5)cc4)n3-c3ccccc3)c3ccccc3n2)cc1` gave a growth of 96.2%. In the case of `CO[C@H](C(=O)[C@@H](O)[C@@H](C)O)[C@@H]1Cc2cc3cc(O[C@H]4C[C@@H](O[C@H]5C[C@@H](O)[C@H](O)C(C)O5)[C@H](O)C(C)(O)O4)cc(O)c3c(O)c2C(=O)[C@H]1O[C@H]1C[C@@H](O[C@H]2C[C@@H](O[C@H]3C[C@@H](OC)[C@H](O)C(C)O3)[C@@H](O)C(C)O2)[C@H](O)C(C)O1` (some centres not stated), the growth is reported as 34.7%. Compound `COc1ccc(/C=C(/C(=O)n2cnnn2)c2cc(OC)c(OC)c(OC)c2)cc1` has a growth of 46.5%. With `COc1cccc(/C=N/NC(=O)c2ccccc2N2CCCC2)c1O` the growth was 41.7%. Compound `CN1CCN(c2ccc(NC(=O)c3cncnc3Nc3ccc(OCc4cccc(F)c4)c(Cl)c3)cc2)CC1` has a growth of 98.6%. `C=C1C(=O)O[C@H]2[C@H]1CC/C(CNC(=O)c1c[nH]c3ccc(F)cc13)=C\CC[C@@]1(C)O[C@@H]21` showed a growth of 60.3%. `Cc1ncc(C(=O)Nc2ccc(CN3CCN(C)CC3)c(C(F)(F)F)c2)cc1C#Cc1cnc(N)c2ncccc12` gave a growth of 42.8%. Work on `CCNC(=O)Oc1ccc(/C(=C(/CC)Cc2ccccc2)c2ccc(OCCN3CCCC3)cc2)cc1` yielded a growth of 88.3%. `CCOC(=O)c1ccccc1-c1c2ccc(=[N+](C)C)cc-2oc2cc(N(C)C)ccc12` was tested, and the growth was 34.5%. `O=C(Nc1ncc(Cc2ccccc2)s1)c1ccc2c(c1)OCCCO2` gave a growth of 36.7%. Work on `CCCCNc1cc(-c2cn[nH]c2-c2cc(C)cc(OC)c2)nc(-c2cccnc2)n1` yielded a growth of 88.3%. With `C=C1CC[C@@H]2[C@](C)(COC(C)=O)[C@H](OC(C)=O)CC[C@@]2(C)[C@@H]1CC(Nc1ccc(S(=O)(=O)NC(C)=O)cc1)C1=CCOC1=O` (some centres not stated) the growth was 57.5%. `C/C=C(\C)C(=O)N[C@H]1C(O)C[C@]2(C)C3CC[C@@]4(C)C(CC[C@@H]4C(C)N(C)C)C3CCC2C1O` (some centres not stated) showed a growth of 66%. `O=C(O)COc1ccc(Cl)c(Cl)c1` showed a growth of 104%. For `NS(=O)(=O)c1ccc(C(=O)NN2C(=O)c3c(Br)c(Br)c(Br)c(Br)c3C2=O)cc1`, the growth was 99.7%. Compound `CS(=O)(=O)c1ccc(NC(=O)c2ccccc2)nc1` has a growth of 109%. In the case of `FC(F)(F)Oc1cccc(-c2cnc3ccc(-c4ccncc4)nn23)c1`, the growth is reported as 28.4%. `Cc1ccc2c(-n3nc(C#N)c(C#N)c3N)cc(=O)[nH]c2c1` was tested, and the growth was 67.9%. `CCOC(=O)c1c(C)nc2c(c1N)CC(=O)N2Cc1ccc(OC)cc1` was tested, and the growth was 47.7%. With `COc1cccc(CCNc2ncnc3c2ncn3Cc2nnc3c4ccccc4c(Cl)nn23)c1` the growth was 73.9%. Work on `C=C1C(=O)O[C@H]2[C@H]1CC/C(COC(=O)c1ccc(C(=O)O)s1)=C\CC[C@@]1(C)O[C@@H]21` yielded a growth of 34.2%. `O=S(=O)(Nc1cc(Sc2cccc3cccnc23)c(O)c2ccccc12)c1ccccc1` was tested, and the growth was 36.4%.
